Reference: PubChem BioAssay (NCI)
This is part of a sample that, as a whole, favours compounds with a hit. Of some 83,000 tested, about 20% had one in any assay.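 Single-concentration screen, 48 h exposure, 96-well plates. Endpoint: percent growth. Below 10 = active.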 Values without a mark were called inactive. Activity calls are given as the source filed them.

Each compound was assayed on MDA-MB-468 breast (assay: NCI-60 one-dose screen, 48 h (100 = growth as untreated, 0 = no growth, -100 = all killed)). Conditions: 10 µM unless noted.
For `Cc1cc2nc(CC(=O)c3ccncc3)c(=O)[nH]c2cc1C`, the growth was 102%.
Compound `CC(C)Cc1ccc([C@H](C)C(=O)O)cc1` has a growth of 113%.
With `N#CSc1c[nH]c2cccc(/C=C/C(=O)/C=C(O)/C=C/c3cccc4[nH]cc(SC#N)c34)c12` the growth was -55.8% (active).
`Cc1ccc(-c2nn(-c3ccccc3)cc2C=C2C(=O)ON=C2C(C)C)cc1` gave a growth of 94%.
For `COc1ccccc1C1=C(Br)C(=O)c2nc(C)ccc2C1=O`, the growth was 107%.
Compound `O=C1/C(=C/c2ccc(-c3cccc(C(F)(F)F)c3)o2)SC(=S)N1CCc1ccc(O)cc1` has a growth of 95%.
Work on `COc1ccc(-c2cc(-c3cccc4ccccc34)n3c(n2)nc2ccccc23)cc1OC` yielded a growth of 63.2%.
`O=C(Nc1cccc(Cl)c1)c1cc([N+](=O)[O-])ccc1O` gave a growth of 31.3%.
In the case of `O=C1C=C(O)C(=O)C=C1O`, the growth is reported as 115%.
With `Cc1cc(Nc2nc(-c3ccncc3)nc3ccccc23)n[nH]1` the growth was 84.2%.
In the case of `C=C(C)[C@@H]1CC[C@]2(C(=O)N3CCN(C)CC3)CC[C@]3(C)[C@H](CC[C@@H]4[C@@]5(C)CC[C@H](OP(=O)(OCC)OCC)C(C)(C)[C@@H]5CC[C@]43C)[C@@H]12`, the growth is reported as 76.2%.
With `NC(=O)CSc1nc(-c2ccc(F)cc2)cc(-c2ccco2)n1` the growth was 71.7%.
`CCC(CC(C)C)Nc1ccc(NC(CC)CC(C)C)cc1` (stereo not given) was tested, and the growth was 71.3%.
Compound `Cc1ccc(C(=O)C2C(=O)C3CCC2C3)cc1` (stereo not given) has a growth of 100%.
For `O=C(CCCSc1nc(-c2ccc(Cl)cc2)cc(-c2ccc(Cl)cc2)n1)NO`, the growth was -49.5% (active).
Compound `Oc1cccc(-c2nc3sccn3c2-c2ccncn2)c1` has a growth of 83%.
`C#CCOC(=O)C(N)CS` (stereo not given) showed a growth of 97.3%.
In the case of `CCOP(=O)(OCC)OC[C@]12CCC(C)(C)C=C1[C@H]1CC[C@@H]3[C@@]4(C)CC[C@H](OP(=O)(OCC)OCC)C(C)(C)[C@@H]4CC[C@@]3(C)[C@]1(C)CC2`, the growth is reported as -16.8% (active).
`COc1ccc(C(=O)Cn2cnc3c(Nc4cc(C(=O)Nc5ccc(N6CCN(CCO)CC6)cc5)ccc4C)ncnc32)cc1` was tested, and the growth was 114%.
Compound `O=C1NC(=O)C(=Cc2cc(-c3ccc(Cl)cc3)n(-c3ccccc3)n2)C(=O)N1` has a growth of 87.3%.
`CC(C)(C)n1cc(-c2ccnc(NCCNS(=O)(=O)c3ccc(F)cc3)c2)c(-c2cccc(O)c2)n1` was tested, and the growth was 8.72% (active).
`C/C(=N/N=C(N)N)c1ccc(Cl)cc1` was tested, and the growth was 95.7%.
With `COc1cnc2c(c1)C(=O)c1c-2n(CCCN2CCN(C)CC2)c(=O)c2cc(Cl)ccc12` the growth was 54.2%.
Work on `CC(C)C(=O)Nc1ncc(C(=O)NCCN(Cc2ccccc2)C(=O)c2ccc(S(=O)(=O)Nc3ccccc3)cc2)s1` yielded a growth of 80.3%.
`CCN(CC)C(=O)/C=C(/C)c1ccccc1` gave a growth of 87.6%.
Compound `CCOC1(OCC)OC(c2ccccc2)=C(C#N)C(/C=C\c2ccccc2)C1(OCC)OCC` (stereo not given) has a growth of 56.7%.
In the case of `COc1cc(C(=O)N/N=C/c2ccc(N(C)C)cc2)cc(OC)c1OC`, the growth is reported as -12.5% (active).
`CC[C@@]1(O)C(=O)OCc2c1cc1n(c2=O)Cc2c-1nc1ccccc1c2/C=N/OC(C)(C)C` was tested, and the growth was -44.5% (active).
Work on `O=c1c2cc(F)ccc2sc2c(N3CCCCC3)nc3ccccc3c12` yielded a growth of 95.6%.
`COc1cc(C2CC(c3ccc(Cl)cc3)=NN2C=O)ccc1OS(=O)(=O)c1ccc(C)cc1` (stereo not given) was tested, and the growth was 60.6%.
Work on `COc1cc(C2C=C(C)N=C3SC=CN32)cc(OC)c1OC` (stereo not given) yielded a growth of 97.5%.
Work on `COC(=O)c1c(C(=O)OC)c2n(CC(=O)Nc3cccc4cccnc34)c3ccccc3n2c1C(=O)c1ccc(C)cc1` yielded a growth of 98.6%.
In the case of `Cn1ncc2ncc(-c3ccc4ncc(C#N)c(N5CCc6cc(F)c(Cl)cc65)c4c3)cc21`, the growth is reported as 8.25% (active).
In the case of `CN(C)c1ccc(-c2ccc3[nH]c(=O)nc(-c4ccc(F)cc4)c3c2)cn1`, the growth is reported as 1.22% (active).
For `O=S(=O)(Nc1ccc(I)cc1F)c1ccc(-c2cnc(C3CC3)o2)cc1`, the growth was -9.07% (active).
`Cc1cccc(C)c1NC(=O)CN(CC(C)C)CC(O)COc1ccccc1` (stereo not given) gave a growth of 94.5%.
Work on `COc1cccc(OC)c1-c1nnn(C)c1C(=S)N1CCN(c2ccc([N+](=O)[O-])cc2Cl)CC1` yielded a growth of 89%.
For `C[n+]1c2ccccc2nc2ccc(NCCO)cc21`, the growth was 94%.
`Nc1nc2ncc(CCNc3ccc(C(=O)NC(CCC(=O)O)C(=O)O)cc3)nc2c(=O)[nH]1` (stereo not given) was tested, and the growth was 96.7%.
Compound `FC(F)(F)c1cc(Nc2ccc3cc(OCCCN4CCOCC4)ccc3n2)ccc1Cl` has a growth of 31.1%.
